Assay results reported in PubChem BioAssay (NCATS).
Results filed as inconclusive are left out. The source made the active and inactive calls. The call rests on the fitted dose curve; in most records, active means well fitted inhibition curve with a large enough effect; inconclusive means small, poorly fitted or top-dose-only effect; inactive means flat fitted curve, though single readings scatter.

test system: Dd2; assay: qHTS profiling for inhibitors of Plasmodium falciparum proliferation (AID 504749); further: nearly all actives have a fitted effect of over 60% in size;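 on activity, negative = inhibition: 0% = DMSO vehicle and full inhibition = artemisinin control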; conditions: P. falciparum in erythrocytes, SYBR Green DNA, 72 h; series mostly up to 28.7 µM; activity, negative = inhibition: at the top concentration
How it was run: (§1)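 Parasite proliferation within erythrocytes, 72 h exposure. Endpoint: SYBR Green I fluorescence after overnight lysis at room temperature. Controls: 0.29 uM artemisinin, DMSO.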
Potency means the concentration at half of the fitted maximal effect.

Q: How did the “activity, negative = inhibition” value turn out when Nc1nc2c(c(=O)[nH]1)N(C=O)[C@H](CNc1ccc(C(=O)N[C@@H](CCC(=O)O)C(=O)O)cc1)CN2 was run?
A: 0.142% [at 12.8 µM] (inactive)

Q: CCCCCCCCCCCC(CC1OC(=O)C1CCCCCC)OC(=O)C(CC(C)C)NC=O (stereo not given) was tested. Which Potency did it give?
A: 794 nM (active)

Q: Which Potency does the source give for COc1cccc2c1C(=O)c1c(O)c3c(c(O)c1C2=O)C[C@@](O)(C(=O)CO)C[C@@H]3O[C@H]1C[C@H](N)[C@H](OC2CCCCO2)[C@H](C)O1 (stereo not given in full) here?
A: 2000 nM (active)

Q: How did the “activity, negative = inhibition” value turn out when COc1ccc2c(c1OC)C(=O)OC2[C@H]1c2c(cc3c(c2OC)OCO3)CCN1C (stereo not given in full) was run?
A: -7.74% (inactive)

Q: Which “activity, negative = inhibition” value does the source give for OCC(O)C(O)C(O)CO (stereo not given) here?
A: 5.3% (inactive)

Q: How did the Potency turn out when CCC(C(=O)O)C1CCC(C)C(C(C)C(O)C(C)C(=O)C(CC)C2OC3(C=CC(O)[C@@]4(CC[C@](C)(C5CC[C@@](O)(CC)C(C)O5)O4)O3)C(C)CC2C)O1 (stereo not given in full) was run?
A: 891 nM (active)

Q: COc1ccc([C@@H]2CNC(=O)C2)cc1OC1CCCC1 was tested. Which “activity, negative = inhibition” value did it give?
A: 2.14% [at 12.8 µM] (inactive)

test system: ECU; assay: as above; conditions: P. falciparum in erythrocytes, SYBR Green DNA, 72 h; series mostly up to 28.7 µM; activity, negative = inhibition: at the top concentration
How it was run: as §1

Q: For Nc1nc2c(c(=O)[nH]1)N(C=O)[C@H](CNc1ccc(C(=O)N[C@@H](CCC(=O)O)C(=O)O)cc1)CN2, which “activity, negative = inhibition” value is on record?
A: -2.08% [at 12.8 µM] (inactive)

Q: For CCCCCCCCCCCC(CC1OC(=O)C1CCCCCC)OC(=O)C(CC(C)C)NC=O (stereo not given), which Potency is on record?
A: 398 nM (active)

Q: With COc1cccc2c1C(=O)c1c(O)c3c(c(O)c1C2=O)C[C@@](O)(C(=O)CO)C[C@@H]3O[C@H]1C[C@H](N)[C@H](OC2CCCCO2)[C@H](C)O1 (stereo not given in full) as the compound, how does the Potency read?
A: 2000 nM (active)

Q: How did the “activity, negative = inhibition” value turn out when COc1ccc2c(c1OC)C(=O)OC2[C@H]1c2c(cc3c(c2OC)OCO3)CCN1C (stereo not given in full) was run?
A: 6.16% (inactive)

Q: For OCC(O)C(O)C(O)CO (stereo not given), which “activity, negative = inhibition” value is on record?
A: -2.23% (inactive)

Q: Which Potency does the source give for CCC(C(=O)O)C1CCC(C)C(C(C)C(O)C(C)C(=O)C(CC)C2OC3(C=CC(O)[C@@]4(CC[C@](C)(C5CC[C@@](O)(CC)C(C)O5)O4)O3)C(C)CC2C)O1 (stereo not given in full) here?
A: 1580 nM (active)

Q: For COc1ccc([C@@H]2CNC(=O)C2)cc1OC1CCCC1, which “activity, negative = inhibition” value is on record?
A: -0.03% [at 12.8 µM] (inactive)

test system: FAB9; assay: as above; conditions: P. falciparum in erythrocytes, SYBR Green DNA, 72 h; series mostly up to 28.7 µM; activity, negative = inhibition: at the top concentration
How it was run: as §1

Q: With Nc1nc2c(c(=O)[nH]1)N(C=O)[C@H](CNc1ccc(C(=O)N[C@@H](CCC(=O)O)C(=O)O)cc1)CN2 as the compound, how does the “activity, negative = inhibition” value read?
A: 7.86% [at 12.8 µM] (inactive)

Q: For COc1cccc2c1C(=O)c1c(O)c3c(c(O)c1C2=O)C[C@@](O)(C(=O)CO)C[C@@H]3O[C@H]1C[C@H](N)[C@H](OC2CCCCO2)[C@H](C)O1 (stereo not given in full), which Potency is on record?
A: 12600 nM (active)

Q: Which “activity, negative = inhibition” value does the source give for COc1ccc2c(c1OC)C(=O)OC2[C@H]1c2c(cc3c(c2OC)OCO3)CCN1C (stereo not given in full) here?
A: -5.54% (inactive)

Q: For OCC(O)C(O)C(O)CO (stereo not given), which “activity, negative = inhibition” value is on record?
A: 0.904% (inactive)

Q: Which Potency does the source give for CCC(C(=O)O)C1CCC(C)C(C(C)C(O)C(C)C(=O)C(CC)C2OC3(C=CC(O)[C@@]4(CC[C@](C)(C5CC[C@@](O)(CC)C(C)O5)O4)O3)C(C)CC2C)O1 (stereo not given in full) here?
A: 2240 nM (active)

Q: How did the “activity, negative = inhibition” value turn out when COc1ccc([C@@H]2CNC(=O)C2)cc1OC1CCCC1 was run?
A: 12.7% [at 12.8 µM] (inactive)
